The supplement of paper PMC10849652
About 7,900 targets were measured; listed, in parts, are those with a hit and a random draw of the rest. About 0.6% of all pairs of compound and target were hits. Unmarked numbers belong to inactive results.

How the values were obtained:
Test in all cases: log2 fold change, soluble protein after heating vs DMSO (PISA); higher = thermal stabilisation; K562 cells, 10 uM, 30 min; active = over 0.2 and 3.5 SD of the protein, either way, in both replicates (recomputed)
bafetinib = compound: Cc1ccc(NC(=O)c2ccc(CN3CC[C@H](N(C)C)C3)c(C(F)(F)F)c2)cc1Nc1nccc(-c2cncnc2)n1 [bafetinib]
In short: (§1)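 K562 cells at 2×10^6 cells/mL were exposed to 10 μM compound for 30 min, then aliquots were heated for 3 min across 48°C-58°C, pooled, and extracted in PBS containing 0.5% NP-40 at 4°C. The supernatant after 21,000xg for 90 min was taken as soluble protein and measured by TMTpro 16plex LC-MS/MS with channel sums equalised. Thermal stability is reported relative to control samples, with values from duplicates. Fold changes are given on a log2 scale.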

[1] = compound: Cc1cccc(CC(=O)N2CCc3c2ccc(-c2cn(C)c4ncnc(N)c24)c3F)n1
In short: as §1

nilotinib = compound: Cc1cn(-c2cc(NC(=O)c3ccc(C)c(Nc4nccc(-c5cccnc5)n4)c3)cc(C(F)(F)F)c2)cn1 [nilotinib]
In short: as §1

[2] = compound: Cc1nc(Nc2n[nH]c3c2CN(C(=O)N[C@H](CN(C)C)c2ccccc2)C3(C)C)c2sccc2n1
In short: as §1

dasatinib = compound: Cc1nc(Nc2ncc(C(=O)Nc3c(C)cccc3Cl)s2)cc(N2CCN(CCO)CC2)n1 [dasatinib]
In short: as §1

[3] = compound: Cc1ncc(-c2ccnc(Nc3ccc(S(C)(=O)=O)cc3)n2)n1C(C)C
In short: as §1

[4] = compound: Cn1cc(-c2ccc3c(c2)CCN3C(=O)Cc2cccc(C(F)(F)F)c2)c2c(N)ncnc21
In short: as §1

[5] = compound: Cn1cc(-c2ccc3nnc(C(F)(F)c4ccc5ncccc5c4)n3n2)cn1
In short: as §1

tipifarnib = compound: Cn1cncc1[C@@](N)(c1ccc(Cl)cc1)c1ccc2c(c1)c(-c1cccc(Cl)c1)cc(=O)n2C [tipifarnib]
In short: as §1

mubritinib = compound: FC(F)(F)c1ccc(/C=C/c2nc(COc3ccc(CCCCn4ccnn4)cc3)co2)cc1 [mubritinib]
In short: as §1

Sequence of UniProt O00165 (O00165 whole entry, looked up): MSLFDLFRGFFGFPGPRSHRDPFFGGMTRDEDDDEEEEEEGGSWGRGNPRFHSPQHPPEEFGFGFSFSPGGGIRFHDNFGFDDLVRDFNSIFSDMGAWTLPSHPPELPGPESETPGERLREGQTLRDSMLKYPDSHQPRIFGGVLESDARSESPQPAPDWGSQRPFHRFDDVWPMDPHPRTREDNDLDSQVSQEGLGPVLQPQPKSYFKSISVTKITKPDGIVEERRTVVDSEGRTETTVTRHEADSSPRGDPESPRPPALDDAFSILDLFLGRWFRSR
Sequence of UniProt Q96HJ9 (Q96HJ9 whole entry, looked up): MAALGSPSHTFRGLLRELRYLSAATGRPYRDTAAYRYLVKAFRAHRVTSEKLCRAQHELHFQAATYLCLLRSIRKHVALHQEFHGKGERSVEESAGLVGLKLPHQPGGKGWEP
Sequence of UniProt P06280 (P06280 whole entry, looked up): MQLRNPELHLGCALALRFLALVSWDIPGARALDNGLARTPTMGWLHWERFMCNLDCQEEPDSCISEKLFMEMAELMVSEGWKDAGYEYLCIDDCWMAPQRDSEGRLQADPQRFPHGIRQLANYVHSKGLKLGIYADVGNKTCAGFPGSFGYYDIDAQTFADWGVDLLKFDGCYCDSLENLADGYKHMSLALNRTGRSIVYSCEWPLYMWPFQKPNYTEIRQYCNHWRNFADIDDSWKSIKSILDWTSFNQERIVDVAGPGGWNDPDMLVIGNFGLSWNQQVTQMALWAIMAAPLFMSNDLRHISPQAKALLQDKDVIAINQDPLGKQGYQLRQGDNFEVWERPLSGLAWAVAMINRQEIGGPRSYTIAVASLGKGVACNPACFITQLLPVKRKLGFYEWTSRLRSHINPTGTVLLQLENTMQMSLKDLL
Sequence of UniProt P05114 (P05114 whole entry, looked up): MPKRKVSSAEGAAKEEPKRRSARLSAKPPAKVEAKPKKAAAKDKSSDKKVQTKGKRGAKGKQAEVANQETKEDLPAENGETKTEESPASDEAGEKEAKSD
Sequence of UniProt Q9P2D3 (Q9P2D3 whole entry, looked up): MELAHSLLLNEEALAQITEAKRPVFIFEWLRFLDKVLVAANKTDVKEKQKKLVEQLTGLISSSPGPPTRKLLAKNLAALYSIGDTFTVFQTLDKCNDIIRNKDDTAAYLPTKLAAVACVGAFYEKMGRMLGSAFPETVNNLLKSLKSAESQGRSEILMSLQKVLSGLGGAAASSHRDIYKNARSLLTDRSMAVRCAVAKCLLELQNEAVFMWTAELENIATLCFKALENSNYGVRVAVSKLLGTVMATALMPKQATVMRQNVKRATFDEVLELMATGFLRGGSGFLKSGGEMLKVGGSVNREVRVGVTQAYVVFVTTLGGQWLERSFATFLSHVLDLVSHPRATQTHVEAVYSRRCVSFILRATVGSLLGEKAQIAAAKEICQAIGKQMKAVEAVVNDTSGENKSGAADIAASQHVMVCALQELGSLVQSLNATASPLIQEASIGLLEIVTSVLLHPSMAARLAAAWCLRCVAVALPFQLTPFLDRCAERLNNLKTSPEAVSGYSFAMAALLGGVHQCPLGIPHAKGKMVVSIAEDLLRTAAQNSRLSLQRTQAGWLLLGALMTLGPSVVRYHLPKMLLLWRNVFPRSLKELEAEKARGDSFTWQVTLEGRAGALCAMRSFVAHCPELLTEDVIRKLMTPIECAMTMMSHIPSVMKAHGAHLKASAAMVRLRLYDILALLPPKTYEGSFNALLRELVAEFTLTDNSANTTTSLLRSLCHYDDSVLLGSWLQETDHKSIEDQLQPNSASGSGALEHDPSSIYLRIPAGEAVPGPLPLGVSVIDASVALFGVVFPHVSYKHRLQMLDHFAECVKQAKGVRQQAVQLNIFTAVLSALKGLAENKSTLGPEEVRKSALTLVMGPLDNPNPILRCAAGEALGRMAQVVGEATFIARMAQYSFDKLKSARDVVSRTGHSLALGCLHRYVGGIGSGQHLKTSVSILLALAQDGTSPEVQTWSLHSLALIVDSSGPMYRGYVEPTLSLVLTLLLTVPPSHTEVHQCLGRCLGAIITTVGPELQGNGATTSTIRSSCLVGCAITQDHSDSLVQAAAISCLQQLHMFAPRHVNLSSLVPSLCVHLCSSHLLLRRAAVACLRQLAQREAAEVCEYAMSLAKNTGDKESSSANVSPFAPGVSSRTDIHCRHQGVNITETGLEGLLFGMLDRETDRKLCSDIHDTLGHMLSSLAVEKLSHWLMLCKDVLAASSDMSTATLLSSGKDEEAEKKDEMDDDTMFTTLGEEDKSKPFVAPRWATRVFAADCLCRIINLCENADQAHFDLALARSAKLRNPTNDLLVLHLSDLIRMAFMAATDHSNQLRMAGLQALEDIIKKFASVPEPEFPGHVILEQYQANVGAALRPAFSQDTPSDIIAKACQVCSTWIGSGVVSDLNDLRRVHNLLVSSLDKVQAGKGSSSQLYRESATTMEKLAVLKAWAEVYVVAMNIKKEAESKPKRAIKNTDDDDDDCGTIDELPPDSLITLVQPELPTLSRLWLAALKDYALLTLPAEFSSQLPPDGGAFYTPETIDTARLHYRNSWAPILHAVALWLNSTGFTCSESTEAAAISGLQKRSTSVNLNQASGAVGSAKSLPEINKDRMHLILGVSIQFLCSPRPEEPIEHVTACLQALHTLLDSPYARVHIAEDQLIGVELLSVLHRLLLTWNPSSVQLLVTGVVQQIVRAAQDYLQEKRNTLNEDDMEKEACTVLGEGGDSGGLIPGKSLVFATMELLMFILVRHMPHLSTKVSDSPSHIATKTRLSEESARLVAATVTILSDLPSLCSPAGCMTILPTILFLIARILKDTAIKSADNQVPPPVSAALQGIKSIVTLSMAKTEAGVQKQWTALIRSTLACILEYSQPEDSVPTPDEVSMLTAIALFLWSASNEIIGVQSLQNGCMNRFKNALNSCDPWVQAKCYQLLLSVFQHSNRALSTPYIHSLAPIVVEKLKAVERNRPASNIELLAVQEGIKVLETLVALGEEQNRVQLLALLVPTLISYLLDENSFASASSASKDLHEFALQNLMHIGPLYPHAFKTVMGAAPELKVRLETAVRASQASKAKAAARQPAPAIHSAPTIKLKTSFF
Sequence of UniProt P52597 (P52597 whole entry, looked up): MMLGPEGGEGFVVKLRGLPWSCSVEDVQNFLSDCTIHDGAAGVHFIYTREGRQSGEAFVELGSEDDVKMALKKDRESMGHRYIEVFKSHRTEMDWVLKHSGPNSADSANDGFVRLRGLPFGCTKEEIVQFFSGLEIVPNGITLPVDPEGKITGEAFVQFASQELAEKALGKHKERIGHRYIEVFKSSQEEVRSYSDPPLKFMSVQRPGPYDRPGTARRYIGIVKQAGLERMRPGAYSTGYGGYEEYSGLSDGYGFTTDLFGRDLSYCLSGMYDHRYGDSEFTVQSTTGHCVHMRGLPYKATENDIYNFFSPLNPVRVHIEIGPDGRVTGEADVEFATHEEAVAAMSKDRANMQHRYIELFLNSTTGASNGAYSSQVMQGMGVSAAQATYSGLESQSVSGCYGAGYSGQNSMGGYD
Sequence of UniProt Q92522 (Q92522 whole entry, looked up): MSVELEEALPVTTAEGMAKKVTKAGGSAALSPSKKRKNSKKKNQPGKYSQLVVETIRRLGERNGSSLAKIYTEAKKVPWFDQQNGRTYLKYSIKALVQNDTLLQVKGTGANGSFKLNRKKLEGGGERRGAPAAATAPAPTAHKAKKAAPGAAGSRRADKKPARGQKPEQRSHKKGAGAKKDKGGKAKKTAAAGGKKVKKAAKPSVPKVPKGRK
Sequence of UniProt O94925 (O94925 whole entry, looked up): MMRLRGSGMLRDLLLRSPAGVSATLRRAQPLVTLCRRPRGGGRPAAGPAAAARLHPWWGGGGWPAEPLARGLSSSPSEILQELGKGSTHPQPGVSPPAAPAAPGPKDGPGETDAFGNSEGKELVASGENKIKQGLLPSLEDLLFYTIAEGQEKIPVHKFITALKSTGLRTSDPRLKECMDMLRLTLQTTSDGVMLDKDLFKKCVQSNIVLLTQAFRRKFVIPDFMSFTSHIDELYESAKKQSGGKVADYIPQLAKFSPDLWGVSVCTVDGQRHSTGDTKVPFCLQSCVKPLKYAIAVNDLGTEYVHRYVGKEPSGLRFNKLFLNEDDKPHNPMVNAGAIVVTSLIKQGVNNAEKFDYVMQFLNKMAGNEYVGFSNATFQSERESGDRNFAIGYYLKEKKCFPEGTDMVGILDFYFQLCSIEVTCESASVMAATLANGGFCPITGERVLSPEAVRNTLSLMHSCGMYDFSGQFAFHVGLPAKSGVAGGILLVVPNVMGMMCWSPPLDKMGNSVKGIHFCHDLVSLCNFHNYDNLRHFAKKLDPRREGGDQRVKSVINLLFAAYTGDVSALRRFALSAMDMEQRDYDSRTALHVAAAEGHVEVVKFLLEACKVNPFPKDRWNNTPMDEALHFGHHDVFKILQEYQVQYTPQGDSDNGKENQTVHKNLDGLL
Sequence of UniProt P31943 (P31943 whole entry, looked up): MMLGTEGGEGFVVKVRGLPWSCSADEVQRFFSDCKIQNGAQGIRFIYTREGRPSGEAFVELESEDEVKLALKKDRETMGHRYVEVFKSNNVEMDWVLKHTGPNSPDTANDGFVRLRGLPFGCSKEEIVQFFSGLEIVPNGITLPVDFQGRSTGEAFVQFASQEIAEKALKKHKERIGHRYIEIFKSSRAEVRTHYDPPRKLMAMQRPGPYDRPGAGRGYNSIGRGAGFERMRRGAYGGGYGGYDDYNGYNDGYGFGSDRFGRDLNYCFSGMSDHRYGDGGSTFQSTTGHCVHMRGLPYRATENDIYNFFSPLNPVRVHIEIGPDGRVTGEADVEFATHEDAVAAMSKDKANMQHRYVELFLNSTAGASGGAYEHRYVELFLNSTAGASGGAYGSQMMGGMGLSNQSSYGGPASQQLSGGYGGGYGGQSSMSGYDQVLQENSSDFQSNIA
Sequence of UniProt P0C0S5 (P0C0S5 whole entry, looked up): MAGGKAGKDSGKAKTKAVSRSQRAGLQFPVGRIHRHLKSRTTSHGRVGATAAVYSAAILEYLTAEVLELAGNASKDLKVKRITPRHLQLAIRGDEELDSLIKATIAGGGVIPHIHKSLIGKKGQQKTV

Target	log2 fold change (bafetinib)	log2 fold change [1]	log2 fold change (nilotinib)	log2 fold change [2]	log2 fold change (dasatinib)	log2 fold change [3]	log2 fold change [4]	log2 fold change [5]	log2 fold change (tipifarnib)	log2 fold change (mubritinib)
GOPC (UniProt Q9HD26)	0.233	-0.131	0.009	0.05	-0.081	0.021	-0.005	-0.02	0.127	-0.226
GNS (UniProt P15586)	-0.156	-0.002	0.003	0.037	0.006	-0.033	0.008	-0.028	0.02	-0.004
HMGCR isoform 3 (UniProt P04035)	0.008	0.016	-0.241	0.015	-0.027	-0.087	-0.023	-0.062	-0.021	0.1
IGF2BP2 (UniProt Q9Y6M1)	0.121	0.004	-0.058	-0.018	0.038	-0.039	-0.228	-0.191	0.069	-0.071
HMGN1 (UniProt P05114)	-0.014	-0.012	-0.022	0.057	0.146	0.019	-0.022	-0.048	0.066	-0.049
FERMT3 (UniProt Q86UX7)	-0.022	0.029	-0.036	-0.053	-0.075	-0.015	0.029	-0.019	-0.087	0.051
H2AZ1 (UniProt P0C0S5)	0.173	-0.204	-0.138	-0.029	-0.092	-0.006	-0.369	-0.133	0.013	-0.083
GNB2 (UniProt P62879)	0.12	-0.002	0.077	-0.018	0.057	-0.012	0.028	-0.032	0.003	-0.028
HAX1 (UniProt O00165)	-0.103	0.029	-0.113	-0.174	-0.044	0.069	-0.028	-0.068	-0.112	0.001
FANCD2 isoform 1 (UniProt Q9BXW9)	-0.06	-0.014	-0.145	0.15	-0.167	-0.119	0.126	0.1	-0.024	0.052
GMEB2 (UniProt Q9UKD1)	0.019	0.013	0.019	-0.021	-0.036	-0.05	-0.084	-0.006	-0.011	-0.041
GPKOW (UniProt Q92917)	-0.025	0.086	-0.057	-0.207	-0.326 (active)	-0.025	0.114	0.139	-0.071	0.126
GLA (UniProt P06280)	-0.529 (active)	-0.051	0.021	-0.007	-0.039	-0.04	0.005	0.03	0.064	0.035
GLRX3 (UniProt O76003)	-0.04	0.025	-0.048	-0.022	-0.054	0.015	-0.015	-0.014	-0.082	-0.004
HIKESHI (UniProt Q53FT3)	-0.003	0.02	-0.062	0.018	0.079	0.009	0.043	0.065	-0.043	0.025
HNRNPF (UniProt P52597)	-0.013	0.056	-0.106	-0.178	-0.15	-0.066	0.024	-0.057	-0.051	-0.022
GABARAPL1 isoform 2 (UniProt Q9H0R8)	-0.171	0.006	-0.05	-0.028	-0.031	0.017	-0.016	0.003	-0.075	0.044
H1FX (UniProt Q92522)	0.248	0.048	0.035	0.079	0.043	0.039	-0.189	-0.113	0.126	-0.138
FMC1 (UniProt Q96HJ9)	-0.128	-0.026	0.009	0.045	0.006	-0.012	-0.006	0.009	0.035	0.016
GLUD1 (UniProt P00367)	0.25	0.012	0.382 (active)	0.266 (active)	0.056	-0.015	0.173	0.04	0.068	0.046
HMOX2 (UniProt P30519)	0.006	0.048	0.002	-0.08	-0.141	-0.006	0.067	0.003	0.27 (active)	0.062
HNRNPH1 (UniProt P31943)	0.004	0.037	-0.141	-0.236	-0.083	-0.116	0.022	0.055	-0.124	-0.044
FNTB (UniProt P49356)	0.028	0.015	0.028	0.177	0.22	-0.056	0.196	0.251	0.757 (active)	-0.103
HOOK3 (UniProt Q86VS8)	-0.047	0.029	-0.088	-0.078	-0.07	0.009	0.002	-0.027	-0.001	-0.024
GPAT4 (UniProt Q86UL3)	-0.138	-0.028	-0.047	0.049	-0.024	-0.009	0.093	-0.018	-0.069	-0.008
GTF2E2 (UniProt P29084)	0.031	0.03	-0.082	-0.108	-0.241	0.005	-0.016	0.044	0.051	-0.02
GALNT2 (UniProt Q10471)	-0.046	0.041	-0.07	-0.066	-0.004	0.056	0.032	-0.018	0.008	0.008
GTF2A1 (UniProt P52655)	0	-0.047	0.111	-0.047	0.068	-0.078	0.081	0.349	0.144	-0.008
GLS isoform 3 (UniProt O94925)	0.045	0.028	-0.238	-0.162	-0.282	0.046	-0.097	0.114	-0.208	-0.492 (active)
HEATR5B (UniProt Q9P2D3)	-0.007	0.014	-0.049	-0.066	-0.119	0.072	-0.029	-0.012	-0.052	0.034
